Data as given in PubChem BioAssay AID2642 (Johns Hopkins Ion Channel Center, 2010).
Among all 310,000 compounds or so, about 3,900 (1.3%) were called active.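 The calls were made as follows: active = compounds whose thallium flux B-score, printed positive for inhibition, exceeds three library SD while starting fluorescence stays within three; inactive = the rest.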 The sample as a whole holds a higher share of actives than the screen did.

What follows are molecules tested against Potassium voltage-gated channel subfamily KQT member 1 (Homo sapiens) (UniProt P51787) (assay: inhibitors of human KCNQ1 channel, primary screen, cell-based, thallium flux, high-throughput (AID 2642;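 also: channel opened by potassium depolarization with thallium stimulus after 20 min compound exposure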)). Settings: CHO-K1 KCNQ1, FluxOR thallium flux fluorescence, at 10 µM; hits give high values.
Sequence of Potassium voltage-gated channel subfamily KQT member 1 (Homo sapiens) (P51787 whole entry, looked up): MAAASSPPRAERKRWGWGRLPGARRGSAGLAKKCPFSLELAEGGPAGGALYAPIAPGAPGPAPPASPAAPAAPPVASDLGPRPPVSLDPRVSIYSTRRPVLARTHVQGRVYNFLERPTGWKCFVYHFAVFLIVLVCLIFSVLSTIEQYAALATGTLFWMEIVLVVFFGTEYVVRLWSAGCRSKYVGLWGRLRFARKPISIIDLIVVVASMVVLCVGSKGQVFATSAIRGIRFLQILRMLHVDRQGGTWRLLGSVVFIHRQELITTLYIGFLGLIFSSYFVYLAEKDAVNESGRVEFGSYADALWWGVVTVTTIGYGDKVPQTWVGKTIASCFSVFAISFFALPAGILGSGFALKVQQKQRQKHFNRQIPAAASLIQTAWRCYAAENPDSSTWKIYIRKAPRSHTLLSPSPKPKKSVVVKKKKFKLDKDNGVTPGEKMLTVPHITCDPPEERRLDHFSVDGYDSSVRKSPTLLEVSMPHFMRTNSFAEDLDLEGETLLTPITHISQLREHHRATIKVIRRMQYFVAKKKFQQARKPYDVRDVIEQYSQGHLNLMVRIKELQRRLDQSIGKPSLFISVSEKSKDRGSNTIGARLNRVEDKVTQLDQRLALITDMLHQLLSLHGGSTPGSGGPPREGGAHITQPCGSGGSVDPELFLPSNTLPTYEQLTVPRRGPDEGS

**Q.** Brc1ccccc1/C=N/Nc1nc2ccccc2o1 was tested. Which B-score did it give?
**A.** The B-score was “inactive”.

**Q.** For Cc1ccc(OC(=O)c2cncc(Br)c2)c(C)c1, which B-score is on record?
**A.** The B-score was “inactive”.

**Q.** How did the B-score turn out when CCCN1C(=O)C(Cc2nc3ccccc3c(=O)n2-c2ccccc2)c2cc(C)ccc21 (centres undefined) was run?
**A.** The B-score was “inactive”.

**Q.** Cc1cccc(CN2CCC(n3nccc3NC(=O)c3ccccc3C)CC2)n1 was tested. Which B-score did it give?
**A.** The B-score was “inactive”.

**Q.** C=CCC1(CC=C)CCCN1C(=O)c1cc(COc2ccc(-n3cncn3)cc2)on1 was tested. Which B-score did it give?
**A.** The B-score was 11 (active).

**Q.** For O=C(COC(=O)c1ccc(S(=O)(=O)N2CCc3ccccc3C2)cc1)NC(=O)NCc1ccco1, which B-score is on record?
**A.** The B-score was “inactive”.

**Q.** How did the B-score turn out when COc1ccccc1N1CCN(c2ncnc3sc(C)c(-c4ccccc4)c23)CC1 was run?
**A.** Its B-score is 9 (active).

**Q.** With Cc1cccc[n+]1CC(=O)c1ccccc1 as the molecule, how does the B-score read?
**A.** Its B-score is “inactive”.

**Q.** For Cc1ccc(CS(=O)Cc2ccc(C(=O)N3CCOCC3)o2)cc1 (centres undefined), which B-score is on record?
**A.** The B-score was “inactive”.

**Q.** With Cc1cc(C)c(S(=O)(=O)N2CCCC2CNC(=O)c2ccc3c(c2)OCO3)c(C)c1 (centres undefined) as the molecule, how does the B-score read?
**A.** Its B-score is “inactive”.

**Q.** With CC(=O)N1c2ccc(S(=O)(=O)N3CCCC(C(=O)NCc4ccc(Cl)cc4)C3)cc2CC1C (centres undefined) as the molecule, how does the B-score read?
**A.** The B-score was “inactive”.

**Q.** Cc1cccc(CNS(=O)(=O)c2ccc(-c3cnc(C4CC4)o3)cc2)c1 was tested. Which B-score did it give?
**A.** The B-score was “inactive”.

**Q.** How did the B-score turn out when N#Cc1c(NC(=O)CCCN2C(=O)c3ccccc3C2=O)oc(-c2ccccc2)c1-c1ccccc1 was run?
**A.** Its B-score is 6 (active).

**Q.** For O=C(CN1CCN(c2ccccn2)CC1)Nc1ccc(Br)cc1, which B-score is on record?
**A.** Its B-score is “inactive”.

**Q.** How did the B-score turn out when Cc1nc2ccc(C(=O)N3CCN(c4ccccc4)CC3)cc2s1 was run?
**A.** The B-score was “inactive”.

**Q.** How did the B-score turn out when S=C(NCC1CCCO1)N1CCN(c2ccc(Cl)c(Cl)c2)CC1 (centres undefined) was run?
**A.** The B-score was 7 (active).

**Q.** Which B-score does the source give for CC[n+]1cc(C)ccc1/C=C/c1ccc(N(C)C)cc1 here?
**A.** The B-score was 14 (active).

**Q.** S=C(NCCc1ccccc1)NCC1CCCO1 (centres undefined) was tested. Which B-score did it give?
**A.** Its B-score is “inactive”.

**Q.** How did the B-score turn out when O=C(N/N=C/c1cc2c(cc1Br)OCO2)C1COc2ccccc2O1 (centres undefined) was run?
**A.** Its B-score is “inactive”.

**Q.** CC(/C=C/c1ccco1)=N/NC(=O)C1COc2ccccc2O1 (centres undefined) was tested. Which B-score did it give?
**A.** The B-score was “inactive”.

**Q.** For CCOC(=O)c1cccc(NC(=O)C2CCCN(S(=O)(=O)c3cnc[nH]3)C2)c1 (centres undefined), which B-score is on record?
**A.** Its B-score is “inactive”.

**Q.** Which B-score does the source give for COc1ccc(N2CCN(C(=O)Cn3cnc4sc(C)c(S(=O)(=O)N5CCOCC5)c4c3=O)CC2)cc1 here?
**A.** Its B-score is “inactive”.

**Q.** With O=c1c2c(nc3cc(-c4cccc(Cl)c4)[nH]n13)CCCC2 as the molecule, how does the B-score read?
**A.** The B-score was “inactive”.

**Q.** Which B-score does the source give for Cc1ccccc1OCC(=O)Nc1ccc(S(=O)(=O)N2CCOCC2)cc1 here?
**A.** The B-score was “inactive”.

**Q.** For CN(C)CCN(C(=O)C1CCCCC1)c1nc2cc3c(cc2s1)OCO3, which B-score is on record?
**A.** The B-score was “inactive”.

**Q.** With COc1ccc(CNC(=O)/C(C#N)=C/c2cccc(OC)c2OC)cc1 as the molecule, how does the B-score read?
**A.** The B-score was “inactive”.

**Q.** With CC(NC(=O)Cn1cc(C(F)(F)F)cc(Cl)c1=O)c1ccccc1 (centres undefined) as the molecule, how does the B-score read?
**A.** Its B-score is “inactive”.

**Q.** For C=C(C)C(=O)Nc1cccc(C(C)=O)c1, which B-score is on record?
**A.** Its B-score is “inactive”.

**Q.** With COC(=O)c1cc(NC(=O)c2cc(C(C)(C)C)nn2Cc2cccc(C)c2)ccc1N1CCOCC1 as the molecule, how does the B-score read?
**A.** The B-score was 6 (active).

**Q.** For CCC(C)Sc1nnc(-c2c[nH]c3ccccc23)n1CCOC (centres undefined), which B-score is on record?
**A.** Its B-score is “inactive”.

**Q.** For CCCCN(C)CCCNC(=O)c1cc(-c2cccs2)nc2ccccc12, which B-score is on record?
**A.** The B-score was “inactive”.

**Q.** COc1ccccc1C(=O)NC(=S)NC12CC3CC(CC(C3)C1)C2 was tested. Which B-score did it give?
**A.** The B-score was “inactive”.

**Q.** With O=C(CSc1ncn[nH]1)N/N=C/c1ccc(F)cc1 as the molecule, how does the B-score read?
**A.** The B-score was “inactive”.

**Q.** Which B-score does the source give for CCCCOC(=O)Nc1nnc(CC(=O)NCc2ccccc2)s1 here?
**A.** The B-score was “inactive”.

**Q.** Cc1cc(C)cc(OCC(=O)Nc2ccc(S(=O)(=O)Nc3ccccn3)cc2)c1 was tested. Which B-score did it give?
**A.** Its B-score is “inactive”.

**Q.** How did the B-score turn out when CN(C)Cc1ccccc1C1(O)c2ccccc2CSc2ccccc21 (centres undefined) was run?
**A.** Its B-score is 7 (active).

**Q.** For O=C1c2ccccc2C(=O)c2c1cccc2N1CCN(C/C=C/c2ccccc2)CC1, which B-score is on record?
**A.** The B-score was “inactive”.

**Q.** How did the B-score turn out when CCOC(=O)COn1c(=O)c(-c2ccc(OCC)cc2)[n+]([O-])c2ccccc21 was run?
**A.** Its B-score is “inactive”.

**Q.** For O=C(Cc1ccsc1)N1CCN(S(=O)(=O)c2cc(C(F)(F)F)cc(C(F)(F)F)c2)CC1, which B-score is on record?
**A.** Its B-score is “inactive”.

**Q.** For Cc1cc(/C=C2/SC(=O)N(CC(=O)N3CCCC3)C2=O)ccc1N1CCOCC1, which B-score is on record?
**A.** The B-score was “inactive”.

**Q.** O=C(Nc1cccc(Br)c1)c1ccc2snnc2c1 was tested. Which B-score did it give?
**A.** Its B-score is “inactive”.

**Q.** Which B-score does the source give for CCCCn1c(SCc2ncc(-c3ccccc3)o2)nc2cc(S(N)(=O)=O)ccc21 here?
**A.** Its B-score is “inactive”.

**Q.** With CCc1cc(C(c2ccccc2OC)N2CCOCC2)c(NC(=O)c2ccccc2)s1 (centres undefined) as the molecule, how does the B-score read?
**A.** Its B-score is 7 (active).

**Q.** CN1C(=O)c2cccc3c(N)ccc(c23)C1=O was tested. Which B-score did it give?
**A.** Its B-score is “inactive”.

**Q.** CC1C(=O)Nc2ccc(S(=O)(=O)N3CCN(c4ccccc4F)CC3)cc2NC1=O (centres undefined) was tested. Which B-score did it give?
**A.** The B-score was “inactive”.

**Q.** Which B-score does the source give for CC(=O)N/N=C/c1cc2c(cc1[N+](=O)[O-])OCO2 here?
**A.** Its B-score is “inactive”.

**Q.** For CCOc1ccc(CN(Cc2ccco2)C(c2cccs2)c2nnnn2C(C)(C)C)cc1 (centres undefined), which B-score is on record?
**A.** The B-score was 7 (active).

**Q.** For O=C(Nn1c(SCc2ccc([N+](=O)[O-])cc2)nc2ccccc2c1=O)c1ccc(F)cc1, which B-score is on record?
**A.** The B-score was 9 (active).

**Q.** Which B-score does the source give for COc1cc(/C=C(\C#N)c2nc3ccccc3[nH]2)ccc1O here?
**A.** Its B-score is 9 (active).

**Q.** For Cc1ccccc1NC(=O)c1cc(S(=O)(=O)Nc2cccc(C(=O)O)c2)ccc1Cl, which B-score is on record?
**A.** Its B-score is “inactive”.

**Q.** CN(Cc1ccccc1)C(=O)COC(=O)c1ccccc1Nc1ccccc1 was tested. Which B-score did it give?
**A.** The B-score was “inactive”.

**Q.** O=C(NCC(F)(F)F)Nc1nnc(C(F)(F)F)s1 was tested. Which B-score did it give?
**A.** The B-score was 6 (active).

**Q.** Which B-score does the source give for CC(=O)Nc1ccc(NC(=O)C(C)OC(=O)C2CC(=O)N(CCc3ccccc3)C2)cc1 (centres undefined) here?
**A.** The B-score was “inactive”.

**Q.** CCCC1CCC(=NNC(=S)NCCc2ccccc2)CC1 (centres undefined) was tested. Which B-score did it give?
**A.** The B-score was 7 (active).

**Q.** CCOc1cccc(=O)c2c(C)n(CC3CCCO3)c(C)c12 (centres undefined) was tested. Which B-score did it give?
**A.** The B-score was “inactive”.

**Q.** CCc1nc2nc(C)c(NS(=O)(=O)c3ccc4c(c3)CCCC4)c(=O)n2[nH]1 was tested. Which B-score did it give?
**A.** The B-score was “inactive”.

**Q.** Which B-score does the source give for CCN1/C(=C\c2ccc3ccccc3[n+]2CC)Sc2cc(C)ccc21 here?
**A.** Its B-score is 15 (active).

**Q.** For Cc1ccc(OCCCCc2c(C)n[nH]c2C)cc1, which B-score is on record?
**A.** Its B-score is “inactive”.

**Q.** For Cc1c(Cl)cccc1NC(=O)NCCCN1CCCC1=O, which B-score is on record?
**A.** The B-score was “inactive”.

**Q.** For CCOC(=O)c1nc(C)n(-c2ccc(Cl)cc2Cl)n1, which B-score is on record?
**A.** The B-score was “inactive”.

**Q.** With FC(F)(F)c1cc(-c2ccco2)nc(NCc2ccc(Cl)cc2)n1 as the molecule, how does the B-score read?
**A.** Its B-score is 11 (active).

**Q.** Which B-score does the source give for O=C(CN1C(=O)c2ccccc2C1=O)NCc1ccc(C(=O)O)cc1 here?
**A.** The B-score was “inactive”.

**Q.** With CSc1ccccc1NC(=O)c1cc(C2CC2)on1 as the molecule, how does the B-score read?
**A.** The B-score was “inactive”.

**Q.** Which B-score does the source give for O=C(N/N=C/c1c[nH]c2ccccc12)c1ccccc1O here?
**A.** Its B-score is “inactive”.

**Q.** For CSc1ccccc1C(=O)NCc1ccccc1, which B-score is on record?
**A.** The B-score was “inactive”.

**Q.** O=C(NC1CC1)C1=C[C@H](c2c[nH]c3ccccc23)C[C@H](OCc2ccc(CO)cc2)O1 was tested. Which B-score did it give?
**A.** Its B-score is “inactive”.

**Q.** With O=C(Nc1ccccc1N1CCCC1)c1ccc2ccccc2c1 as the molecule, how does the B-score read?
**A.** Its B-score is “inactive”.

**Q.** N#Cc1cccc(CN2CCC(=O)N(CCO)CC2)c1 was tested. Which B-score did it give?
**A.** The B-score was “inactive”.

**Q.** N#C/C(=C/c1ccc(N2CCOCC2)o1)C(=O)N1CCOCC1 was tested. Which B-score did it give?
**A.** The B-score was “inactive”.
